# PubChem BioAssay AID1159580 (chemical genetic matrix, 2015)
# About 2,000 (36%) of roughly 5,500 compounds were called active. Not shown: some 18% with an inconclusive outcome. The list shows a part of the results. Unmarked numbers belong to inactive results. No stated cut-off is given here; in the data, active means normalized growth mostly below about 0.91 (no sharp cut-off); inconclusive means no clear call, values can overlap the other calls; inactive means mostly above about 0.92.
# Experiment: chemical genetic growth profiling, strain panel (AID 1159580);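 further: tested at 20 µM; growth read once vehicle control cultures reached saturation at 30 °C; 1 = growth at the plate median or of vehicle wells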
# Details: S. cerevisiae deletion strains, growth OD
# [1] = locus YAL040C, strain CLN3, stronger effect = lower value
# [2] = locus YCL061C, strain MRC1 (second series), stronger effect = lower value
# [3] = locus YDR363W, strain ESC2, stronger effect = lower value
# [4] = locus YER002W, strain NOP16, stronger effect = lower value
# [5] = locus YGR078C, strain PAC10, stronger effect = lower value
# [6] = locus YMR307W, strain GAS1, stronger effect = lower value
# [7] = locus YNL128W, strain TEP1, stronger effect = lower value
# [8] = locus YNL153C, strain GIM3, stronger effect = lower value
# [9] = locus YNL175C, strain NOP13, stronger effect = lower value
# [10] = locus YNL197C, strain WHI3, stronger effect = lower value
# [11] = locus YNL224C, strain SQS1, stronger effect = lower value
# [12] = locus YOR083W, strain WHI5 (second series), stronger effect = lower value
# [13] = locus YPL241C, strain CIN2, stronger effect = lower value
compound,measurement,setting,value
O=C1CN2Cc3c(ccc(Cl)c3Cl)N=C2N1,normalized growth,"locus YAL021C, strain ccr4, stronger effect = lower value",0.988
same,normalized growth,"locus YAL026C, strain drs2, stronger effect = lower value",0.976
same,normalized growth,"locus YAL030W, strain snc1, stronger effect = lower value",0.987
same,normalized growth,"locus YBL061C, strain skt5, stronger effect = lower value",1
same,normalized growth,"locus YBR009C, strain hhf1, stronger effect = lower value",0.966
same,normalized growth,"locus YBR023C, strain chs3, stronger effect = lower value",0.983
same,normalized growth,"locus YBR171W, strain sec66, stronger effect = lower value",0.967
same,normalized growth,"locus YBR231C, strain swc5, stronger effect = lower value",0.982
same,normalized growth,"locus YBR279W, strain paf1, stronger effect = lower value",0.978
same,normalized growth,"locus YCL011C, strain gbp2, stronger effect = lower value",0.975
same,normalized growth,"locus YCL016C, strain dcc1, stronger effect = lower value",0.978
same,normalized growth,"locus YCL061C, strain MRC1, stronger effect = lower value",0.984
same,normalized growth,"locus YCL069W, strain vba3, stronger effect = lower value",0.986
same,normalized growth,"locus YCR088W, strain abp1, stronger effect = lower value",1.03
same,normalized growth,"locus YDL005C, strain med2, stronger effect = lower value",0.96
same,normalized growth,"locus YDL040C, strain nat1, stronger effect = lower value",0.986
same,normalized growth,"locus YDR001C, strain nth1, stronger effect = lower value",1.05
same,normalized growth,"locus YDR069C, strain doa4, stronger effect = lower value",0.972
same,normalized growth,"locus YDR137W, strain rgp1, stronger effect = lower value",0.962
same,normalized growth,"locus YDR159W, strain sac3, stronger effect = lower value",0.965
same,normalized growth,"locus YDR195W, strain ref2",0.961
same,normalized growth,"locus YDR297W, strain sur2, stronger effect = lower value",0.97
same,normalized growth,"locus YDR334W, strain swr1, stronger effect = lower value",0.99
same,normalized growth,"locus YDR335W, strain msn5, stronger effect = lower value",1.01
same,normalized growth,"locus YDR392W, strain spt3, stronger effect = lower value",0.952
same,normalized growth,"locus YEL003W, strain gim4, stronger effect = lower value",0.98
same,normalized growth,"locus YEL037C, strain rad23, stronger effect = lower value",1.09 [resistant] (active)
same,normalized growth,"locus YEL061C, strain CIN8 (second series), stronger effect = lower value",1.04
same,normalized growth,"locus YER015W, strain faa2, stronger effect = lower value",1.03
same,normalized growth,"locus YER016W, strain bim1, stronger effect = lower value",0.979
same,normalized growth,"locus YER111C, strain swi4, stronger effect = lower value",1.1 [resistant] (active)
same,normalized growth,"locus YER155C, strain BEM2 (second series), stronger effect = lower value",1.02
same,normalized growth,"locus YFR010W, strain ubp6, stronger effect = lower value",1.02
same,normalized growth,"locus YGL167C, strain pmr1, stronger effect = lower value",0.968
same,normalized growth,"locus YGL173C, strain kem1, stronger effect = lower value",0.972
same,normalized growth,"locus YGL227W, strain vid30, stronger effect = lower value",0.969
same,normalized growth,"locus YGL240W, strain doc1, stronger effect = lower value",0.97
same,normalized growth,"locus YGL253W, strain hxk2, stronger effect = lower value",0.987
same,normalized growth,"locus YHR013C, strain ard1, stronger effect = lower value",0.956
same,normalized growth,"locus YHR027C, strain rpn1, stronger effect = lower value",0.996
same,normalized growth,"locus YHR030C, strain SLT2, stronger effect = lower value",0.984
same,normalized growth,"locus YHR079C, strain IRE1, stronger effect = lower value",0.996
same,normalized growth,"locus YHR142W, strain chs7, stronger effect = lower value",1.04
same,normalized growth,"locus YJL092W, strain hpr5, stronger effect = lower value",0.983
same,normalized growth,"locus YJL095W, strain BCK1 (second series), stronger effect = lower value",0.982
same,normalized growth,"locus YJL095W, strain BCK1, stronger effect = lower value",0.973
same,normalized growth,"locus YJL115W, strain asf1, stronger effect = lower value",1.08
same,normalized growth,"locus YJL129C, strain trk1, stronger effect = lower value",0.978
same,normalized growth,"locus YJL154C, strain vps35, stronger effect = lower value",0.976
same,normalized growth,"locus YJL164C, strain tpk1, stronger effect = lower value",0.999
same,normalized growth,"locus YJL166W, strain qcr8, stronger effect = lower value",0.993
same,normalized growth,"locus YJL187C, strain SWE1, stronger effect = lower value",0.977
same,normalized growth,"locus YJR066W, strain TOR1, stronger effect = lower value",0.929
same,normalized growth,"locus YKL160W, strain elf1, stronger effect = lower value",0.996
same,normalized growth,"locus YKR026C, strain gcn3, stronger effect = lower value",0.97
same,normalized growth,"locus YKR091W, strain srl3, stronger effect = lower value",0.987
same,normalized growth,"locus YLL001W, strain dnm1, stronger effect = lower value",0.956
same,normalized growth,"locus YLL026W, stronger effect = lower value",0.975
same,normalized growth,"locus YLL041C, strain sdh2, stronger effect = lower value",0.975
same,normalized growth,"locus YLR027C, strain aat2, stronger effect = lower value",0.991
same,normalized growth,"locus YLR113W, strain HOG1, stronger effect = lower value",1.01
same,normalized growth,"locus YLR221C, strain rsa3, stronger effect = lower value",1
same,normalized growth,"locus YLR258W, strain gsy2, stronger effect = lower value",0.979
same,normalized growth,"locus YLR262C, strain YPT6 (second series), stronger effect = lower value",0.985
same,normalized growth,"locus YLR320W, strain mms22, stronger effect = lower value",1.01
same,normalized growth,"locus YLR342W, strain FKS1, stronger effect = lower value",1.11 [resistant] (active)
same,normalized growth,"locus YLR357W, strain rsc2, stronger effect = lower value",0.925
same,normalized growth,"locus YLR370C, strain arc18, stronger effect = lower value",0.97
same,normalized growth,"locus YLR384C, strain iki3, stronger effect = lower value",1.02
same,normalized growth,"locus YML120C, strain ndi1, stronger effect = lower value",0.996
same,normalized growth,"locus YMR058W, strain fet3, stronger effect = lower value",0.978
same,normalized growth,"locus YMR125W, strain sto1, stronger effect = lower value",0.92
same,normalized growth,"locus YMR129W, stronger effect = lower value",0.964
same,normalized growth,"locus YMR205C, strain PFK2, stronger effect = lower value",0.949
same,normalized growth,"locus YMR231W, strain pep5, stronger effect = lower value",0.968
same,normalized growth,"locus YNL071W, strain lat1, stronger effect = lower value",0.985
same,normalized growth,"locus YNL183C, strain NPR1, stronger effect = lower value",0.941
same,normalized growth,"locus YNL209W, strain ssb2, stronger effect = lower value",0.987
same,normalized growth,"locus YNL248C, strain rpa49, stronger effect = lower value",0.997
same,normalized growth,"locus YNL322C, strain KRE1 (second series), stronger effect = lower value",0.985
same,normalized growth,"locus YNR049C, strain mso1, stronger effect = lower value",1.02
same,normalized growth,"locus YOR001W, strain rrp6, stronger effect = lower value",0.996
same,normalized growth,"locus YOR070C, strain gyp1, stronger effect = lower value",1.03
same,normalized growth,"locus YOR080W, strain dia2, stronger effect = lower value",0.963
same,normalized growth,"locus YOR083W, strain WHI5, stronger effect = lower value",0.999
same,normalized growth,"locus YOR106W, strain vam3, stronger effect = lower value",0.991
same,normalized growth,"locus YOR231W, strain MKK1, stronger effect = lower value",0.989
same,normalized growth,"locus YOR265W, strain rbl2, stronger effect = lower value",0.988
same,normalized growth,"locus YOR270C, strain vph1, stronger effect = lower value",0.957
same,normalized growth,"locus YOR290C, strain snf2, stronger effect = lower value",0.957
same,normalized growth,"locus YPL051W, strain arl3, stronger effect = lower value",1
same,normalized growth,"locus YPL078C, strain atp4, stronger effect = lower value",0.995
same,normalized growth,"locus YPL106C, strain sse1, stronger effect = lower value",0.958
same,normalized growth,"locus YPL240C, strain hsp82, stronger effect = lower value",0.97
same,normalized growth,"locus YPL256C, strain CLN2, stronger effect = lower value",1.01
C[C@@H]1C(=O)NC2=Nc3cccc(Cl)c3CN21,normalized growth,"locus YAL013W, strain DEP1, stronger effect = lower value",0.983
same,normalized growth,[1],1
same,normalized growth,[2],1
same,normalized growth,"locus YDR150W, strain NUM1, stronger effect = lower value",1.01
same,normalized growth,[3],1
same,normalized growth,[4],1
same,normalized growth,[5],1
same,normalized growth,"locus YGR229C, strain SMI1, stronger effect = lower value",1
same,normalized growth,[6],1
same,normalized growth,[7],1.01
same,normalized growth,[8],0.982
same,normalized growth,[9],0.992
same,normalized growth,[10],1
same,normalized growth,[11],1
same,normalized growth,"locus YNL322C, strain KRE1, stronger effect = lower value",0.997
same,normalized growth,[12],1.01
same,normalized growth,"locus YPL055C, strain LGE1, stronger effect = lower value",1.02
same,normalized growth,[13],1
CN1CC(O)C(O)C(O)C1CO (stereo unspecified),normalized growth,[1],1
same,normalized growth,[2],1
same,normalized growth,[3],0.997
same,normalized growth,[4],1.01
same,normalized growth,[5],1.01
same,normalized growth,[6],0.998
same,normalized growth,[7],0.975
same,normalized growth,[8],1.01
same,normalized growth,[9],0.992
same,normalized growth,[10],1
same,normalized growth,[11],0.992
same,normalized growth,[12],1
same,normalized growth,[13],1.01
